D2 PAM-1 – positive allosteric modulators of human D2 dopamine receptor; DiscoveRx D2 beta-arrestin cells, luminescence, 90 min; 100% = 57 uM dopamine signal; potentiation, % (concentration not given with the values); actives 0.23% (n = 360,000); AID 624464; in the data active = potentiation above about 50%
Target sequence (P14416 whole entry, looked up): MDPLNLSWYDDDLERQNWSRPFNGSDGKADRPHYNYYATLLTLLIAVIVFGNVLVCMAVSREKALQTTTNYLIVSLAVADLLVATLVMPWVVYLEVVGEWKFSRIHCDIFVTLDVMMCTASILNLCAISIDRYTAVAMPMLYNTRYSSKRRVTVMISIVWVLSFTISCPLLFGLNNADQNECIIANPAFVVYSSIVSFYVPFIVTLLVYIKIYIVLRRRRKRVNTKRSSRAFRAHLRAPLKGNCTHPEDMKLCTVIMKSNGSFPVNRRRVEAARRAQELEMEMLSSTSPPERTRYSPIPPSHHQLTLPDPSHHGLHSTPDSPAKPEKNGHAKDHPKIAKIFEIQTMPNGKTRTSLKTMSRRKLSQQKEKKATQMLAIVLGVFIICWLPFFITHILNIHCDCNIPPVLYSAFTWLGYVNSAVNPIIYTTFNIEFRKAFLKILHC
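PathHunter D2 cells, attached overnight at 37 deg C, received compound in DMSO plus dopamine at EC20 (50 nM final) for 90 min at 37 deg C. Beta-arrestin recruitment was read as luminescence after 1 h with detection reagent at ambient temperature.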
D2 PAM-2 – positive allosteric modulators of human D2 dopamine receptor | P14416 | HEK293 T-REx D2, calcium flux, EC20 dopamine potentiation | potentiation, % at 10 µM | actives 0.34% (n = 340,000);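 active = potentiation over 3 SD above the plate norm, cut at about 30% in these data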; also: 0% is about no effect
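Cells plated with tetracycline inducer and held overnight at 30 C; calcium dye loaded 30–90 min at room temperature; baseline taken, compound added and read 180 s; EC20 dopamine then added and read 180 s.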
D2 antagonist – D2 dopamine receptor (human) antagonism. actives 2% (n = 340,000). HEK293 TREx D2 cells, calcium flux, dopamine EC80. inhibition, % at 10 µM; in the data active = inhibition above about 30%; inactive = below that, where a call was filed; also: 0% is about no effect
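In this primary screen, negative modulation is detected by tracking calcium flux after an EC80 dopamine challenge in inducible HEK293 T-REx D2 cells preexposed to test compound for 180 s.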
D2 ag-1 – activates the human D2 dopamine receptor; actives 0.53% (n = 340,000); AID 485358; P14416; HEK293 T-REx D2 cells, calcium flux agonist mode; activation, % at 2 µM;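 active = activation over 3 SD above normal in the single-dose calcium agonist read, cut at about 30% in these data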; also: 0% is about no effect
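HEK293 Trex D2 cells, tetracycline-induced, o/n 30 C 5% CO2; no-wash Ca dye, RT 30–90 min; 10-cycle baseline, 23 nl cpd added, kinetic Ca read 180 s; agonist hits = positive Ca response.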
D2 ag-2 – agonists of human D2 dopamine receptor (beta-arrestin). activation, % (concentration not given with the values). DiscoveRx PathHunter D2 beta-arrestin, luminescence, 90 min; 100% = 57 uM dopamine signal. actives 0.084% (n = 360,000); in the data active = activation above about 40%
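DiscoveRx PathHunter D2 beta-arrestin cells (2,100/well) attached overnight, then compound-stimulated 90 min at 37 C in HBSS/10 mM HEPES/0.1% Tween-20 buffer; beta-galactosidase complementation read by luminescence after 1 h at ambient temperature. Dopamine 57 uM final (EC100) as control.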
* marks the source's active call; other numbers are inactive results; . = not tested or not shown. A selection: hits, their analogues and other compounds. The true share with any hit is near 2.4%.

SMILES	D2 PAM-1	D2 PAM-2	D2 antagonist	D2 ag-1	D2 ag-2
COc1ccc(CCC(=O)NNC(=O)Nc2cccc(Cl)c2)cc1	-5	5	-8	0	1
COc1ccc(-c2onc(C)c2C)cc1S(=O)(=O)N1CCc2ccccc21	.	-1	.	0	.
CCOc1cc(CN2CCCCCC2)ccc1OC	-5	-12	7	0	-7
Cn1cc(CN2CCN(c3ccccc3)CC2)c2ccccc21	-10	-16	81*	74*	7
CC(C)(C)c1ccc(S(=O)(=O)N2CCC(Oc3ccc(-n4cnnn4)cc3)CC2)cc1	.	8	.	0	.
COc1cccc(-n2cc(CN(C)Cc3nc(Cc4ccccc4)no3)cn2)c1	-4	7	5	11	-2
Cc1ccc(S(=O)(=O)CCC(=O)OCC(=O)N2c3ccccc3NC(=O)C2(C)C)cc1	-15	6	90*	0	-3
COc1cccc(CN2C(=O)C(C)N(C(=O)c3ccccc3)c3ccccc32)c1 (stereo not drawn)	-1	31*	-21	2	-6
Cc1cc(=O)nc2c3ccccc3n(C(C)C(=O)Nc3c(F)c(F)c(F)c(F)c3F)n12 (stereo not drawn)	1	4	45*	0	4
COc1cccc(CN2CCN(C3CCN(c4ccccc4F)CC3)CC2CCO)c1 (stereo not drawn)	-16	-23	8	3	-2
O=C(COC(=O)Cn1nc(-c2ccccc2)oc1=O)Nc1ccc(F)cc1	65*	4	3	-1	7
CCOc1ccccc1NC(=O)c1ccc(CN2CCc3ccccc3C2)cc1	-20	-19	54*	1	-1
COc1ccc(NC(=O)/C=C/c2cc(Br)ccc2OC)cc1	-43	-21	49*	-1	-2
Cc1ccc(NC(=O)C(=O)Nc2ccc(C)cn2)nc1	-9	0	-8	0	0
CS(=O)(=O)N(CCc1ccccc1)CC(N)=O	3	-23	31*	0	-6
Cc1cccc(NC(=O)c2cc(S(=O)(=O)N3CCc4ccccc43)ccc2F)c1C	.	-11	.	.	.
CCC1CCC(N2CCN(c3ccccc3F)CC2)CC1 (stereo not drawn)	1	-24	37*	18	5
N#Cc1c(SCc2ccccc2)sc(C(=O)c2ccccc2)c1N	-1	-12	65*	0	-2
COc1ccc(NC(=O)CON=CC(=O)Nc2ccc(C)cc2)c(OC)c1	-13	.	.	.	0
CCN(CC)CCOC(=O)c1ccc(NC(=O)CCn2c(=O)oc3ccccc32)cc1	.	4	.	0	.
CCCNS(=O)(=O)c1ccc(OCC(=O)NCCCOC)cc1	-3	-14	30*	1	1
O=C(Nc1ccc2c(c1)OCO2)C1CCCCC1	-2	6	-2	0	-2
COC(=O)c1cc(NS(=O)(=O)c2ccc3c(c2)OCCO3)ccc1Cl	.	-11	.	.	.
CCNC(=O)c1ccccc1SCc1ccccc1	0	10	14	-1	3
CCCNC(=O)CSC1=N/C(=C/c2ccc(F)cc2)C(=O)N1CC	-13	9	35*	0	-2
SMILES	D2 PAM-1	D2 PAM-2	D2 antagonist	D2 ag-1	D2 ag-2
CCc1nc2c(OCCn3cccc3)cccn2c1N(C=O)Cc1ccccc1	9	.	.	.	-2
Cc1ccc(C)c(OCc2cc(C(=O)N(C)Cc3nccn3C)no2)c1	-8	-3	3	35*	-2
C/C=C/C(=O)OCC(=O)Nc1ccccc1Br	1	-5	47*	0	-19
O=S(=O)(CCN1CCSCC1)c1ccccc1	-4	.	.	.	-7
CCOC(=O)C1(Cc2ccccc2C)CCCN(C(=O)c2cc(C3CC3)[nH]n2)C1 (stereo not drawn)	2	-7	32*	1	1
Cc1cccc(CN2[C@H](COC(=O)Nc3ccccc3)C=CS2(=O)=O)c1	-3	.	.	.	-1
Cc1c(CN2CCCCC2)c(O)n(CCCO)c(=O)c1C#N	10	6	9	2	4
CCOC(=O)c1c(C)n(-c2ccc(C)cc2)c2ccc(O)c(CN(C)C)c12	-8	-10	40*	0	4

High-throughput results (PubChem BioAssay)
